Only some compounds are listed: those with a hit (about 3.4% of all), similar ones and a draw of the others.
Ecoli rRNA inh: reduced GFP signal of wild-type E. coli, primary screen, bacterial rRNA inhibitor project, GFP/RFP fluorescence, OD600, single point; E. coli WT GFP vs humanized-ribosome RFP mutants, 24 h; stronger effect = lower value; DMSO median 0, no signal -100; GFP signal change (wild-type ribosome), % (test concentration not listed); hit rate 1.6% among 350,000;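 active = significant combined selectivity score with lowered wild-type GFP, culture density cut under 30%, mutant RFP and density less affected; inactive = any of these conditions unmet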
LGR2 inh: inhibitors of bursicon-induced LGR2 CRE-luciferase signal, primary screen, cell-based, HEK293, CRE-luciferase reporter, bursicon stimulation; Drosophila bursicon receptor LGR2 (rickets); bursicon-stimulated, 4 h; hit rate 0.35% among 380,000; inhibition, % at 9.99 µM;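 active = drop in luminescence signal, shown as inhibition above about 50% in the replicate tests, limit read from the data, passing the limit was not always enough; inconclusive = probably only some replicates passing the limit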;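 note: agonist challenge used bursicon conditioned medium at about half maximal strength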
PAX8 reporter: inhibitors of PAX8-driven TPO luciferase reporter, primary screen, RMG-I cells, single concentration; hit rate 1.2% among 360,000; SteadyGlo, 24 h; inhibition, % at 12.6 µM; AID 652154, 2013;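 active = mean replicate inhibition at least 60% with every replicate also reaching 60%; inconclusive = only one of the two criteria is met; inactive = mean below 60% and not all replicates reaching 60%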;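 note: luciferase light reporting Pax8 driven TPO promoter activity; plate controls were median of neutral control wells for no effect and mitoxantrone controls for full effect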
PGC1a acetyl inh: inhibitors of PGC1a acetylation signal, primary screen, cell-based, U2OS, AlphaScreen, inhibitor mode; inhibition, % at 15.6 µM; hit rate 0.17% among 350,000; AID 651687, 2012; AlphaScreen anti-acetyl-lysine; with virally co-expressed GCN5 acetyltransferase;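 active = every replicate shows inhibition of at least 40%; inconclusive = mean inhibition at least 40% but some replicate below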;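 note: 0% = neutral control wells and 100% = positive control wells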
EWS-Fli inh: EWS/Fli-driven NR0B1 reporter inhibitors, primary screen, A673 cells, NR0B1 luciferase, luminescence, MLPCN library; viability-normalised; AID 651661, 2012; hit rate 0.67% among 350,000; inhibition, % at 12.6 µM;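 active = mean inhibition of at least 50% after viability correction, with every replicate also passing that limit; inconclusive = mean reaches 50% but only one of two replicates passes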;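 note: firefly luciferase signal divided by Alamar Blue viability fluorescence both relative to DMSO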
SIRT5 block: SIRT5 desuccinylase inhibitors, primary screen, biochemical, fluorescence imaging, single point, set 5. Purified SirT5, succinyl-peptide AMC, trypsin-coupled fluorescence. AID 652115, 2013. hit rate 1.1% among 330,000. inhibition, % at 15 µM; in the data active = inhibition above about 15%; inconclusive = no clear call, values can overlap the other calls
Target sequence (Q9NXA8 whole entry, looked up): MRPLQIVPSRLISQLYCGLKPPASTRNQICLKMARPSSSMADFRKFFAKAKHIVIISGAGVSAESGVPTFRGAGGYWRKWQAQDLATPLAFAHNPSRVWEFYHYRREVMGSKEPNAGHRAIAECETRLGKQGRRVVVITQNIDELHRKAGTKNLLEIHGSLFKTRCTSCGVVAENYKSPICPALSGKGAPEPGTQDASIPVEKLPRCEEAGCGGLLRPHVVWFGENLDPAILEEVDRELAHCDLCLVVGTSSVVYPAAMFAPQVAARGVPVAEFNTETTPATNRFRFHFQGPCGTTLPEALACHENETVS
Active calls of the source: *; i = inactive; ? = inconclusive; . = not tested or not shown; ! = not confirmed by another sample.

SMILES	Ecoli rRNA inh	LGR2 inh	PAX8 reporter	PGC1a acetyl inh	EWS-Fli inh	SIRT5 block
CCn1c2ccccc2c2cc(/C=N/NC(=O)c3ccncc3)ccc21	-36*	33	12	.	18	6
CO[C@@H]1CN(C)C(=O)c2ccc(NS(=O)(=O)c3cn(C)cn3)cc2OC[C@H](C)NC[C@@H]1C	2	2	2	36	9	-1
OC(c1cc(-c2cccc(Cl)c2)nc2ccccc12)C1CCCCN1 (stereo not given)	-49	13	6	-45	-3	.
O=C(Nc1ccc(C(F)(F)F)cc1)N[C@H]1CC[C@H](CCn2cc(C3(O)CCCC3)nn2)O[C@H]1CO	-6	16	31	3	6	8
CN(C)CC(=O)Nc1ccc2c(c1)[C@@H]1C[C@H](CC(=O)NCCc3ccccc3)O[C@H](CO)[C@@H]1O2	5	-1	1	4	-3	3
CCCC(=O)N1CCC2(CC1)CN(C(=O)CC1CC1)[C@@H](CO)c1c2c2ccc(OC)cc2n1C	-4	6	9	.	-11	1
COc1cc(NC(=O)CN2C(=O)CN(C)C2=O)c(C)cc1[N+](=O)[O-]	13	-16	1	1	10	-8
COc1ccc(S(=O)(=O)Nc2ccc3c(c2)C(=O)N([C@H](C)CO)C[C@@H](C)[C@@H](CN(C)S(=O)(=O)c2ccc(Cl)cc2)OCCCC[C@H](C)O3)cc1	-2	17	30	16	-2	0
C[C@H](CO)N1C[C@H](C)[C@H](CN(C)Cc2ccc(Cl)c(Cl)c2)OCCCC[C@H](C)Oc2ccc(NC(=O)Nc3ccc(F)cc3)cc2C1=O	-1	27	64*	-8	1	0
COc1cc(C(=O)Nc2ccc(C)cc2C(NCC(=O)NN)c2ccccc2)cc(OC)c1OC (stereo not given)	2	-23	-3	-7	13	19*
CCOc1ccccc1NS(=O)(=O)c1ccc(-c2cnc(C3CC3)o2)cc1	-38	-21	76*	-17	.	-1
C[C@@H]1CN([C@@H](C)CO)C(=O)c2cc(C#CCN(C)C)cnc2O[C@@H]1CN(C)C(=O)Cc1ccccc1	4	12	-4	4	-2	9
Oc1ccccc1N=Cc1c(O)ccc2ccccc12	-9	3	19	-25	17	23*
O=C(Nc1ccc(Br)cc1)C1CCN(C(=O)c2ccco2)CC1	-15	-1	2	.	-4	2
COc1ccc(CCNC(=O)c2ccc3c(c2)SC2=NS(=O)(=O)CCN23)cc1	3	1	-5	-3	2	1
CSc1nsc(SCc2ccc(Cl)cc2)n1	-43*	-51	.	7	7	7
C[C@H](CO)N1C[C@H](C)[C@@H](CN(C)Cc2ccc(C(F)(F)F)cc2)OCCCC[C@H](C)Oc2ccc(NC(=O)Nc3ccccc3)cc2C1=O	-1	10	52	14	11	.
O=C(c1cccc([N+](=O)[O-])c1)c1cc2ccccc2o1	12	-26	-38	.	-53	32*
Cc1ccc(S(=O)(=O)Nc2ccc3c(c2)C(=O)N([C@H](C)CO)C[C@H](C)[C@@H](CN(C)C(=O)Nc2ccc(C(F)(F)F)cc2)OCCCC[C@H](C)O3)cc1	1	5	41	14	-3	16*
O=C(/C=C/c1ccc(F)cc1)NNC(=O)CCN1CCN(Cc2ccccc2)CC1	2	5	-2	52*	-3	0
COC(=O)[C@H]1[C@H](CO)[C@H]2Cn3c(ccc(C4=CCCCC4)c3=O)[C@H]2N1C(=O)C1CCC1	-2	7	.	.	1	-12
COc1cccc(-n2c(SCC(=O)NCC3CCCO3)nc3c([nH]c4ccccc43)c2=O)c1 (stereo not given)	-24*	-11	20	2	10	3
N/C(=N\OC(=O)c1ccc(Cl)cc1[N+](=O)[O-])c1cccnc1	-22*	-83	-48	.	-69	-1
C[C@H](CO)N1C[C@H](C)[C@H](CN(C)S(=O)(=O)c2ccccc2)Oc2ncc(C#Cc3ccc(C(F)(F)F)cc3)cc2C1=O	-3	12	.	-19	18	1
Cc1cccc(NC(=O)CN(C)S(=O)(=O)c2cccc3cccnc23)c1	-7	7	9	0	10	.
SMILES	Ecoli rRNA inh	LGR2 inh	PAX8 reporter	PGC1a acetyl inh	EWS-Fli inh	SIRT5 block
C[C@H](CO)N1C[C@H](C)[C@@H](CN(C)Cc2ccc(-c3ccccc3)cc2)Oc2ncc(C#C[C@@H](C)O)cc2C1=O	0	-2	-4	-2	16	17*!
Cc1cc(C)c2c3c(c(-c4ccccc4)n2n1)c(=O)n(C)c(=O)n3C	13	5	1	-1	2	-6
C[C@@H]1CN([C@@H](C)CO)C(=O)Cc2cc(NC(=O)C3CCCCC3)ccc2O[C@H]1CN(C)C(=O)Nc1ccc(F)cc1	-1	6	-20	-1	-6	-3
CN1C(=O)c2cc(NC(=O)c3ccc(F)cc3)ccc2OC[C@@H]2O[C@H](CC(=O)O)CC[C@H]21	1	6	2	2	-2	-5
O=C(C1CCOCC1)N1CC(=O)N2[C@H](CO)[C@@H](c3ccc(C#CCc4ccccc4)cc3)[C@H]2C1	3	3	.	1	-2	16*
Cc1cccc(CNc2ncnc3ccc(-c4ccoc4)cc23)c1	10	29	3	30	-4	.
Cc1ccc(-c2cnc3c(c2)C(=O)N([C@H](C)CO)C[C@@H](C)[C@@H](CN(C)Cc2ccccc2F)O3)cc1	-4	-10	.	3	-11	-2
COc1ccc(-c2cnc3c(c2)C(=O)N([C@H](C)CO)C[C@H](C)[C@H](CN(C)C(=O)C2CC2)O3)cc1	5	-12	.	-3	-1	.
C[C@@H]1CN([C@@H](C)CO)C(=O)c2cc(NC(=O)Nc3ccc(F)cc3)ccc2O[C@@H]1CN(C)Cc1ccc(Oc2ccccc2)cc1	2	-7	75*	-3	10	10
Cc1ccc(Cn2cc(CN3CC(N4CCN(Cc5cccc(C)c5)CC4)CS3(=O)=O)nn2)cc1 (stereo not given)	-13	12	3	.	3	0
CCOC(=O)c1sc2nc(OCCN3CCOCC3)cc(C)c2c1N	-9	-39	6	.	5	17*
O=C(O)c1ccc(-c2noc(-c3ccccc3Cl)n2)cc1	-16	?	-8	.	-100	3
C=CCC[C@@H](Cc1ccc(F)cc1)C(=O)OC[C@@H](Cc1c[nH]c2ccccc12)NC(=O)[C@@H](CC=C)CC(=O)N(CCO)Cc1ccccc1	7	20	67*	1	5	-5
C=CCSc1nc2ccccc2n1C(=O)/C=C/c1cc(OC)c(OC)c(OC)c1	11	96*	.	i	67*	-7
C[C@H](CO)N1C[C@H](C)[C@H](CN(C)Cc2cccc(C(F)(F)F)c2)Oc2ncc(-c3ccc(F)cc3)cc2C1=O	-9	10	0	-2	16	18*
Cc1ccc(S(=O)(=O)N(C)C[C@H]2Oc3ccc(NC(=O)CCC(F)(F)F)cc3C(=O)N([C@H](C)CO)C[C@@H]2C)cc1	-4	-17	-7	48*	0	9

Screens (PubChem)
